From PubChem BioAssay
Calls of active or inactive are those of the source.

assay: S. cerevisiae RM11-1a growth modifiers, primary screen, strain RM11-1a, OD600, basal, 24 h (AID 1177); conditions: OD600, 24 h, higher = more signal, called active from +8 up or from −8 down;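 further: cultures grown under basal conditions with no added stressor; test concentration not given here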

SMILES	z-score
O=C(NC1CC1)[C@@H]1c2ccccc2C(=O)N(Cc2cc(C(F)(F)F)cc(C(F)(F)F)c2)[C@H]1c1ccc(CO)cc1	-0.44 (inactive)
COc1ccc(C(O)C2C=CC3C(=O)NC(=O)C3N2Nc2ccc(Cl)cc2Cl)c2ccccc12 (stereo unspecified)	0.361 (inactive)
O=C(NCCN1CCOCC1)[C@@H]1c2ccccc2C(=O)N(Cc2ccccc2C(F)(F)F)[C@H]1c1ccc(CO)cc1	-0.276 (inactive)
CN(C)CCCCNC(=O)[C@H]1C[C@H]2C(=O)N3CCC[C@H]3C(=O)N2[C@H]1c1cccc(OCCO)c1	1.76 (inactive)
COc1ccc(CCNC(=O)[C@@H]2c3ccccc3C(=O)N(Cc3ccccc3OC)[C@H]2c2ccc(CO)cc2)cc1	-0.341 (inactive)
CC(C)OC(=O)CC(=O)CC(O)c1cccc([N+](=O)[O-])c1 (stereo unspecified)	-2.42 (inactive)
CCOC(=O)C[C@H]1[C@H](OC(=O)c2cc3ccccc3oc2=O)[C@@H](NC(=O)CC(C)C)c2cc(OCCCO)ccc2N1C(=O)Cc1ccc(OC)cc1	-0.746 (inactive)
CC1=C([C@H](O)CCc2ccccc2)[C@H](CO)n2c(=O)n(-c3ccccc3)c(=O)n2C1	-1.97 (inactive)
CC(C)(C)N1CC=CC23O[C@@H]4C=CCCOC(=O)C4[C@H]2C(=O)N(CCCCCCO)[C@@H]3C1=O (stereo partly specified)	0.735 (inactive)
CCCCCC1=C2CNC(CC(C)C)(C(=O)OC)C=C2C(C)C1=O (stereo unspecified)	0.915 (inactive)
O=C1C=C(c2ccccc2)C(=O)C2=C1CC([C@H]1Oc3ccccc3S(=O)(=O)N3CCC[C@@H]13)=CC2	-0.926 (inactive)
